# An excerpt weighted towards active compounds, which were near 1.9% of everything screened.
# 14-3-3 Bad PPI: disrupts binding of bovine 14-3-3 zeta to phospho-Bad peptide; AID 781; inhibition, % at 21.7 µM; TR-FRET 14-3-3zeta/Dy647-pBad peptide displacement, 1 h; actives 0.71% (n = 220,000); P63103;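 active = inhibition above about 70%, limit read from the data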
# Target sequence (P63103 whole entry, looked up): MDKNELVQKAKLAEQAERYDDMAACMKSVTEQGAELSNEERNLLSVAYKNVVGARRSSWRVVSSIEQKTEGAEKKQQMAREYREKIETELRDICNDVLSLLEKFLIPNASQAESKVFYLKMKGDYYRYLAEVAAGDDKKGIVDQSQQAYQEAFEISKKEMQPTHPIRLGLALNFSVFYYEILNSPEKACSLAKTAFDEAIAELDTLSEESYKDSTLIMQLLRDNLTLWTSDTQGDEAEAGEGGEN
# NCF1 inh: inhibitors of human p47phox binding; p47phox/p22phox peptide binding, fluorescence polarization, 2 h; inhibition, % at 24.7 µM; actives 0.53% (n = 220,000);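 active = inhibition above about 30%, limit read from the data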
# dFosB act-1: mouse delta FosB homodimer activation | purified delta FosB, TAMRA-CDK5 oligo fluorescence polarization; percent of positive-control signal above neutral wells | actives 0.99% (n = 340,000) | P13346 | activation, % at 25 µM;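 active = mean activation above about 17%, with every replicate also reaching it, limit read from the data, passing the limit was not always enough; inconclusive = only one of the two conditions met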
# Target sequence (P13346 whole entry, looked up): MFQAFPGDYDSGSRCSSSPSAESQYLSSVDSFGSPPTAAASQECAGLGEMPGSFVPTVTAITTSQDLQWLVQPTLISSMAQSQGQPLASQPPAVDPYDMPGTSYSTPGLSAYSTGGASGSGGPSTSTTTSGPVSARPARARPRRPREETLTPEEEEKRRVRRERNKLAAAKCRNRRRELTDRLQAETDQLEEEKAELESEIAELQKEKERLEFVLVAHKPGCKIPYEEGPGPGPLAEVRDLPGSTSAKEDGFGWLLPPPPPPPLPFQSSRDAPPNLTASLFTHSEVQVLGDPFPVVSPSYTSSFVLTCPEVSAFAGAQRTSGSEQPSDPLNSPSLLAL
# Efa HMGR inh: inhibitors of class II HMG-CoA reductase from Enterococcus faecalis; purified E. faecalis HMGR, NADPH absorbance 340 nm kinetic; inhibition, % at 10 µM; actives 0.41% (n = 190,000);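 active = inhibition above a set limit, the median over all tested compounds plus 3 SD, cut at about 9.5% in these data; inconclusive = no clear call, values can overlap the other calls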;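 note: enzyme runs in reverse so mevalonate oxidation gives rising NADPH absorbance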
# dFosB act-2: delta FosB (mouse) homodimer activation. shares compounds with dFosB act-1. purified delta FosB, TAMRA-CDK5 oligo fluorescence polarization; normalised: neutral wells 0, positive control 100. activation, % at 24.9 µM. 2,400 tested, under 10 active;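 active = highest replicate activation at or above 34% and every replicate reaching that threshold; inconclusive = meets only one of the two criteria; inactive = meets neither criterion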;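 note: higher polarization means more probe DNA bound by delta FosB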
# A number is an active result; i = inactive; ? = inconclusive; nt = no result shown.
SMILES,14-3-3 Bad PPI,NCF1 inh,dFosB act-1,Efa HMGR inh,dFosB act-2
CN(CC(=O)Nc1ccc(F)cc1)C(=O)CCc1nc2sc3c(c2c(=O)[nH]1)CCCC3,nt,nt,i,nt,nt
CCN(CC)CCCNC(=O)C(C)n1c2ccccc2c2nc(=O)cc(C)n21 (stereo not drawn),i,i,i,nt,nt
Cc1ccc(NC(=O)CN2C(=O)S/C(=C\c3ccccn3)C2=O)cc1,i,i,i,i,nt
O=C(Nc1nc(-c2ccccc2)cs1)c1ccc2c(=O)n3c(nc2c1)CCCCC3,i,i,18.4,i,i
Fc1ccc(NC(=S)N/N=C/c2cccc(Br)c2)c(F)c1,i,i,36.4,i,i
Cc1ccc(C)c(NC(=O)Cn2nc(-c3ccccc3)nc2-c2ccccc2)c1,i,i,55,i,i
O=C(O)c1ccc(COc2ccccc2/C=C2/NC(=O)N(c3cccc(Cl)c3)C2=O)cc1,i,i,28.4,i,i
COc1cc(OC)cc(C(=O)OC/C(O)=C(\C#N)c2nc3ccccc3[nH]2)c1,i,i,40,nt,i
CC/C(=N\NC(=O)CSCc1ccccc1Br)c1ccc2c(c1)OCCO2,i,i,20.3,i,i
C#CCN1C(=O)C2(OCCO2)c2ccccc21,nt,nt,i,nt,nt
O=C(CSc1n[nH]c(-c2ccco2)n1)Nc1sc2c(c1C(=O)Nc1ccccc1)CCCC2,i,i,25,i,i
CC(C)CN(C(=O)COC(=O)Cc1ccc(Cl)cc1)c1c(N)n(Cc2ccccc2)c(=O)[nH]c1=O,nt,nt,i,nt,nt
Cc1ccc2cc(C)c(SCC(=O)Nc3cc(C)on3)nc2c1,nt,nt,i,nt,nt
Cc1ccc2c(C)nc(N/C(N)=N/S(=O)(=O)c3ccccc3)nc2c1,nt,nt,25.3,nt,i
CC(=O)c1cccc(NC(=O)CC2S/C(=N/N=C/c3cccs3)NC2=O)c1 (stereo not drawn),i,i,40,i,i
O=C(CN1C(=O)c2ccccc2C1=O)Nc1ccccc1,nt,nt,24,nt,i
CCc1oc(C(=O)O)cc1CN(CC)CC,i,i,i,i,nt
O=S(=O)(c1ccc(Cl)cc1)N1CCCc2ccccc21,nt,nt,i,nt,nt
O=C(NNC(=O)c1ccc[nH]1)Nc1cc(Cl)cc(Cl)c1,i,i,nt,nt,nt
COc1ccc(-n2nc(C(=O)NCC(=O)N3CCN(Cc4ccc5c(c4)OCO5)CC3)c3ccccc3c2=O)cc1OC,i,i,i,i,nt
Cc1cccc2nc(-c3cccc(NC(=O)c4ccc(Cl)cc4)c3)cn12,i,i,21,i,i
Cn1cccc1C(=O)OCC(=O)NNC(=O)c1ccc([N+](=O)[O-])cc1,nt,nt,i,nt,nt
O=S(=O)(c1ccc(Cl)cc1)N1CCc2ccccc21,nt,nt,18,nt,i
O=C(CCC(=O)c1ccc(Oc2ccccc2)cc1)Nc1cccc(Cl)c1,i,i,26.2,i,i
CCOC(=O)CSc1nnc(NC(=O)c2ccc3c(c2)OCO3)s1,nt,nt,41,nt,i
SMILES,14-3-3 Bad PPI,NCF1 inh,dFosB act-1,Efa HMGR inh,dFosB act-2
CC(=O)Nc1ccc(C(=O)N/N=C/c2cccnc2)cc1,i,i,i,i,nt
CCOc1ccc(-n2c(SCC(=O)N3CCc4ccccc43)nnc2-c2c[nH]c3ccccc23)cc1,93,48,27,i,i
O=C(COC(=O)c1cc2ccccc2cc1O)Nc1ccccc1F,nt,nt,i,nt,nt
O=C(Nc1ccc2oc(-c3ccncc3)nc2c1)c1ccc2c(c1)OCCO2,i,i,45.6,nt,i
Cc1ccc(C(=O)NC(NC(=O)c2ccc(C)cc2)C(Cl)Cl)cc1,nt,i,24,i,i
O=C(COc1ccc2c(-c3ccccc3)cc(=O)oc2c1)Nc1ccc(CN2CCOCC2)cc1,nt,nt,27.1,nt,i
CC1=NN(c2ccc(C)cc2)C(=O)/C1=C/c1ccc(-c2cc([N+](=O)[O-])ccc2O)o1,nt,nt,i,nt,nt
Cc1c2ccccc2nc2c(F)c(N(C)C)c(F)c(F)c12,i,i,i,i,nt
COc1ccccc1-c1nnc(NC(=O)c2ccc3c(c2)OCO3)s1,70.7,i,59.2,i,i
CC(C)c1nnc(NC(=O)c2ccc3c(c2)OCO3)s1,i,i,i,i,nt
COc1ccccc1CC(=O)NC1CC(C)(C)NC(C)(C)C1,i,i,i,i,nt
Nc1nnc(SCC(=O)Nc2ccccc2)s1,i,i,i,nt,nt
CSc1ccc(CNC(=O)C(C)n2nc(C)c3c(C)n(-c4ccccc4)nc3c2=O)cc1 (stereo not drawn),nt,nt,i,nt,nt
COC(=O)c1ccccc1NC(=O)Cn1cnc2c1c(=O)n(C)c(=O)n2C,nt,nt,i,nt,nt
CCc1ccc(NC(=O)CSc2nc(N)c(NC(=O)c3ccc(F)c(F)c3)c(=O)[nH]2)cc1,nt,nt,29.4,nt,i
COc1cccc(C(=O)Nc2nnc(-c3ccc(OC)cc3OC)s2)c1,nt,nt,38.6,nt,i
COc1ccccc1NC(=O)CSc1nc2n[nH]c(C)c2c(=N)n1-c1ccccc1Cl,i,i,53,i,i
C#CCOCCOCCOCCNc1nc(N2CCN(C(=O)[C@H]([C@@H](C)CC)n3cc([C@@H](N)CC(C)C)nn3)CC2)nc(N2CCN(C(=O)[C@H]([C@@H](C)CC)n3cc([C@@H](N)CC(C)C)nn3)CC2)n1,i,nt,31,i,i
CC(=O)Nc1ccc(NC(=O)c2ccc(-c3ccc([N+](=O)[O-])cc3)o2)cc1,nt,nt,29.2,nt,i
Nc1ccccc1-c1nnc(SCc2ccccc2F)[nH]c1=O,i,i,i,i,nt
O=C(CCc1nc2ccccc2c(=O)[nH]1)Nc1nnc(SCc2ccc(F)cc2)s1,nt,nt,89.7,nt,i
O=C(Nc1ccccc1Cl)c1ccc2c(=O)n3c(nc2c1)CCC3,nt,nt,i,nt,nt
Cc1cccc(NC(=O)c2cc(-c3cccnc3)nc3c(C)cccc23)n1,nt,nt,55,nt,i
Cc1ccc(CNC(=O)c2nnn(CC(=O)Nc3cc(C)cc(C)c3)c2N)cc1,nt,nt,87.7,nt,i
CCOC(=O)c1c(C)nc2sc(C(=O)Nc3ccc(C(C)=O)cc3)c(N)c2c1-c1ccc(OC)cc1,i,i,19,i,i
SMILES,14-3-3 Bad PPI,NCF1 inh,dFosB act-1,Efa HMGR inh,dFosB act-2
COc1ccc(NC(=O)c2cc(-c3cc(OC)c(OC)c(OC)c3)nc3ccccc23)cc1OC,nt,nt,i,nt,nt
COCCNC(=O)/C(C#N)=C/c1cccs1,i,i,i,nt,nt
CC1C(=O)N2CCCc3cc(NC(=O)C4CCCCC4)cc1c32 (stereo not drawn),nt,nt,i,nt,nt
COc1cc(/C=C/C=C2/CC/C(=C/C=C/c3ccc(O)c(OC)c3)C2=O)ccc1O,nt,nt,i,nt,nt
O=C(/C=C/c1ccc(Cl)cc1)NCCSc1ccccc1,i,i,i,i,nt
O=[N+]([O-])c1ccc(S(=O)(=O)Nc2ccc3c(c2)OCCO3)cc1,nt,nt,i,nt,nt
CCC(CC)C(=O)Nc1nnc(S(=O)(=O)N2c3ccccc3CC2C)s1 (stereo not drawn),nt,nt,i,nt,nt
Cn1c(=O)c2[nH]c(Cc3cccc4ccccc34)nc2n(C)c1=O,nt,nt,i,nt,nt
Cc1ccc(-n2c(O)c(C=NCc3ccccn3)c3ccccc3c2=O)cc1,i,i,26,i,i
N#CCCn1cc(/C=N/NC(N)=S)c(-c2ccc(-c3ccccc3)cc2)n1,i,i,27,i,i
Cc1scc(C(=O)NNC(=S)NCC2CCCO2)c1C (stereo not drawn),i,i,i,i,nt

# Source: PubChem BioAssay
